Measurements reported in PubChem BioAssay (NCATS).
Results filed as inconclusive are left out. Where a call stands in place of a potency, no number is given. Unmarked numbers belong to inactive results. Activity calls are given as the source filed them. The call rests on the fitted dose curve; in most records, active means well fitted cell-killing curve with a large enough effect; inconclusive means small, poorly fitted or top-dose-only effect, or effect the other way; inactive means flat fitted curve, though single readings scatter.

What follows are compounds tested on PA-1 (assay: Primary qHTS to identify gynecologic anti-cancer compounds using libraries of approved drugs and bioactive compounds (AID 1345084; further: nearly all actives have a fitted effect of over 55% in size)). Conditions: Gynecologic cancer cell panel viability, ATPlite luminescence, 48 h; series mostly up to 57.5 µM.
Procedure, shortened: (§1)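 Cells, 1,000 per well, plated 16 h, then exposed 48 h at 37 C to compounds. Viability by ATPlite luminescence after 15 min at room temperature.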

Row | SMILES | Potency | activity change, negative = cytotoxicity
1 | Cc1ccc(C)c(NS(=O)(=O)c2cc(C(=O)Nc3ccccc3-c3ccccc3)ccc2C)c1 | inactive | 
2 | C[C@@H]1C[C@H]2O[C@@]3(O[C@@H]2C(C)(C)O)C(O)[C@@]2(C)C4CCC5C(C)(C)[C@@H](O[C@H]6OC[C@H](O)[C@@H](O)[C@@H]6O)CC[C@@]56C[C@@]46CC[C@]2(C)C13 (stereo partly drawn) | inactive | 
3 | CN(C)[C@@H]1CCc2[nH]c3ccc(NC(=O)c4ccc(F)cc4)cc3c2C1 | inactive | 
4 | O=C(Nc1cc(C(F)(F)F)ccc1N1CCCCC1)c1ccncc1 | inactive | 
5 | O=S(=O)(c1ccc(Cl)cc1)N1CCN(c2ccnc3cc(Cl)ccc23)CC1 | inactive | 
6 | C=C(CCC1C(C)(O)CCC2C(C)(C)C(O)CCC12C)C(O)CO (stereo not drawn) | inactive | 
7 | CCC(CC)Nc1nc(C)c(-c2ccc(OC(F)(F)F)cc2OC)nc1OC | inactive | 
8 | CCOC(=O)c1ccc(OCCC2CCN(c3ccc(C)nn3)CC2)cc1 | inactive | 
9 | CC(=O)NC[C@H]1CN(c2ccc(N3CCSCC3)c(F)c2)C(=O)O1 | inactive | 
10 | COc1ccc(OC)c(-c2ccc(NC(=O)c3ccncc3F)cc2)c1 | inactive | 
11 | Nc1nc(OCc2cc(Br)cs2)c2[nH]cnc2n1 | inactive | 
12 | CC1CCC(=O)CC(SCC(O)C(=O)O)CCC(=O)O1 (stereo not drawn) | inactive | 
13 | Cc1nc(N2CCN(C(=O)c3ccco3)CC2)c2c3c(sc2n1)CCCC3 | inactive | 
14 | CC(C)c1cc(-c2ccc(F)c3ccccc23)nc(N)n1 | inactive | 
15 | Cc1cc(C)nc(SCC(=O)Nc2ncc(Cc3cccc4ccccc34)s2)n1 | inactive | 
16 | CC(C)(C)OC(=O)c1ncn2c1C(C)(C)Nc1ccccc1-2 | inactive | 
17 | FC(F)(F)c1ccccc1-c1cc(C(F)(F)F)c2nc(C3=NOC4(CCCCC4)C3)[nH]c2c1 | inactive | 
18 | C=C1C(=O)O[C@H]2C1CCC(C)=C1C(=O)C=C(C)[C@@]12O (stereo partly drawn) | inactive | 
19 | CN(C)CCOc1cc(NS(=O)(=O)c2c(Cl)cc(C(F)(F)F)cc2Cl)ccc1Cl | inactive | 
20 | O=C(NCCCCN1CCN(c2cccc(Cl)c2Cl)CC1)c1cc2ccccc2s1 | inactive | 

Row | SMILES | Potency | activity change, negative = cytotoxicity
21 | COC(=O)c1sccc1S(=O)(=O)Nc1ccc(Nc2ccccc2)cc1OC | inactive | 
22 | COc1cccc(CN(C(=O)CC(C)(C)C)[C@H]2C[C@H](C(=O)N3CCNCC3)N(Cc3ccc4c(c3)OCO4)C2)c1 | inactive | 
23 | CCCSc1nc(N[C@@H]2C[C@H]2c2ccc(F)c(F)c2)c2nnn([C@@H]3C[C@H](OCCO)[C@@H](O)[C@H]3O)c2n1 | inactive | 
24 | COc1ccccc1N1CCN(c2ncnc3n[nH]c(Br)c23)CC1 | inactive | 
25 | Cc1ccc(F)cc1S(=O)(=O)N[C@@H]1CCN(Cc2ccc(OC(C)C)cc2)C1 | inactive | 
26 | Cc1ccccc1CN1CCn2c1nc1c(c2=O)CN(Cc2ccccc2)CC1 | inactive | 
27 | O=C(O)c1cccc(-c2ccc(-c3cn(C(=O)N4CCCCC4Cc4ccccc4)nn3)cc2)c1 (stereo not drawn) | inactive | 
28 | CC(CCC1(O)OC2CC3C4CC=C5C[C@@H](O[C@@H]6O[C@H](CO)[C@@H](O[C@@H]7O[C@@H](C)[C@H](O)[C@@H](O)[C@H]7O)[C@H](O)[C@H]6O[C@@H]6O[C@@H](C)[C@H](O)[C@@H](O)[C@H]6O)CC[C@]5(C)C4CC[C@]3(C)[C@@]2(O)[C@@H]1C)CO[C@@H]1O[C@H](CO)[C@@H](O)[C@H](O)[C@H]1O (stereo partly drawn) |  | 19.4% [at 11.6 µM]
29 | CC(=O)OC1CC2(C)C(CCC(C)C23Cc2c(O)cc(CO)c(C=O)c2O3)C(C)(C)C1O (stereo not drawn) | inactive | 
30 | CC1(C=O)CCCC2(C)C1CCC13CC(CO)C(CCC12)C3 (stereo not drawn) | inactive | 
31 | CN1CCc2cc3c(cc2C(=O)Cc2cc4c(cc2C1)OCO4)OCO3 | inactive | 
32 | COc1ccc(CNCc2cccc3ccccc23)cc1 | inactive | 
33 | CCOc1ccc(-n2c(C(C)N(Cc3cccnc3)C(=O)Cc3ccc(F)c(C(F)(F)F)c3)nc3ncccc3c2=O)cc1 (stereo not drawn) | inactive | 
34 | O=C(Cc1c(F)cccc1F)Nc1cc(OCc2ccc(Cl)cc2)ccn1 | inactive | 
35 | C[C@@H](NC(=O)C(=O)c1c[nH]c2ccc([N+](=O)[O-])cc12)c1ccccc1 | inactive | 
36 | CC(=O)OC/C(=C/C(=O)O)CC[C@@H]1C(C=O)=CC[C@@H]2C(C)(C)CCC[C@@]12C | inactive | 
37 | Cc1cc(F)c(C(=O)Nc2cccc(-c3nncn3C(C)C)n2)cc1-n1cnc(C2CC2)c1 | inactive | 
38 | CCC(C)C(=O)O[C@H]1[C@@H](OC(=O)c2ccoc2)C[C@](C)(O)[C@]23OC(C)(C)[C@H](C[C@H](OC(=O)c4ccoc4)[C@]12COC(C)=O)[C@H]3OC(C)=O (stereo partly drawn) | inactive | 
39 | Cc1ccc(-c2ncc[nH]2)cc1NC(=O)c1ccc(OCc2ccccn2)cc1 | inactive | 

Each compound was assayed on SKOV3 in the same assay as above. Conditions: Gynecologic cancer cell panel viability, ATPlite luminescence, 48 h; series mostly up to 57.5 µM.
Procedure, shortened: as §1

Row | SMILES | Potency | activity change, negative = cytotoxicity
40 | Cc1ccc(C)c(NS(=O)(=O)c2cc(C(=O)Nc3ccccc3-c3ccccc3)ccc2C)c1 | inactive | 
41 | C[C@@H]1C[C@H]2O[C@@]3(O[C@@H]2C(C)(C)O)C(O)[C@@]2(C)C4CCC5C(C)(C)[C@@H](O[C@H]6OC[C@H](O)[C@@H](O)[C@@H]6O)CC[C@@]56C[C@@]46CC[C@]2(C)C13 (stereo partly drawn) | inactive | 
42 | CN(C)[C@@H]1CCc2[nH]c3ccc(NC(=O)c4ccc(F)cc4)cc3c2C1 | inactive | 
43 | O=C(Nc1cc(C(F)(F)F)ccc1N1CCCCC1)c1ccncc1 | inactive | 
44 | O=S(=O)(c1ccc(Cl)cc1)N1CCN(c2ccnc3cc(Cl)ccc23)CC1 | inactive | 
45 | C=C(CCC1C(C)(O)CCC2C(C)(C)C(O)CCC12C)C(O)CO (stereo not drawn) | inactive | 
46 | CCC(CC)Nc1nc(C)c(-c2ccc(OC(F)(F)F)cc2OC)nc1OC | inactive | 
47 | CCOC(=O)c1ccc(OCCC2CCN(c3ccc(C)nn3)CC2)cc1 | inactive | 
48 | CC(=O)NC[C@H]1CN(c2ccc(N3CCSCC3)c(F)c2)C(=O)O1 | inactive | 
49 | COc1ccc(OC)c(-c2ccc(NC(=O)c3ccncc3F)cc2)c1 | inactive | 
50 | Nc1nc(OCc2cc(Br)cs2)c2[nH]cnc2n1 | inactive | 
51 | CC1CCC(=O)CC(SCC(O)C(=O)O)CCC(=O)O1 (stereo not drawn) | inactive | 
52 | Cc1nc(N2CCN(C(=O)c3ccco3)CC2)c2c3c(sc2n1)CCCC3 | inactive | 
53 | CC(C)c1cc(-c2ccc(F)c3ccccc23)nc(N)n1 | inactive | 
54 | Cc1cc(C)nc(SCC(=O)Nc2ncc(Cc3cccc4ccccc34)s2)n1 | inactive | 
55 | CC(C)(C)OC(=O)c1ncn2c1C(C)(C)Nc1ccccc1-2 | inactive | 
56 | FC(F)(F)c1ccccc1-c1cc(C(F)(F)F)c2nc(C3=NOC4(CCCCC4)C3)[nH]c2c1 | inactive | 
57 | C=C1C(=O)O[C@H]2C1CCC(C)=C1C(=O)C=C(C)[C@@]12O (stereo partly drawn) | inactive | 
58 | CN(C)CCOc1cc(NS(=O)(=O)c2c(Cl)cc(C(F)(F)F)cc2Cl)ccc1Cl | inactive | 
59 | O=C(NCCCCN1CCN(c2cccc(Cl)c2Cl)CC1)c1cc2ccccc2s1 | inactive | 

Row | SMILES | Potency | activity change, negative = cytotoxicity
60 | COC(=O)c1sccc1S(=O)(=O)Nc1ccc(Nc2ccccc2)cc1OC | inactive | 
61 | COc1cccc(CN(C(=O)CC(C)(C)C)[C@H]2C[C@H](C(=O)N3CCNCC3)N(Cc3ccc4c(c3)OCO4)C2)c1 | inactive | 
62 | CCCSc1nc(N[C@@H]2C[C@H]2c2ccc(F)c(F)c2)c2nnn([C@@H]3C[C@H](OCCO)[C@@H](O)[C@H]3O)c2n1 | inactive | 
63 | COc1ccccc1N1CCN(c2ncnc3n[nH]c(Br)c23)CC1 | inactive | 
64 | Cc1ccc(F)cc1S(=O)(=O)N[C@@H]1CCN(Cc2ccc(OC(C)C)cc2)C1 | inactive | 
65 | Cc1ccccc1CN1CCn2c1nc1c(c2=O)CN(Cc2ccccc2)CC1 | inactive | 
66 | O=C(O)c1cccc(-c2ccc(-c3cn(C(=O)N4CCCCC4Cc4ccccc4)nn3)cc2)c1 (stereo not drawn) | inactive | 
67 | CC(CCC1(O)OC2CC3C4CC=C5C[C@@H](O[C@@H]6O[C@H](CO)[C@@H](O[C@@H]7O[C@@H](C)[C@H](O)[C@@H](O)[C@H]7O)[C@H](O)[C@H]6O[C@@H]6O[C@@H](C)[C@H](O)[C@@H](O)[C@H]6O)CC[C@]5(C)C4CC[C@]3(C)[C@@]2(O)[C@@H]1C)CO[C@@H]1O[C@H](CO)[C@@H](O)[C@H](O)[C@H]1O (stereo partly drawn) |  | 2.43% [at 11.6 µM]
68 | CC(=O)OC1CC2(C)C(CCC(C)C23Cc2c(O)cc(CO)c(C=O)c2O3)C(C)(C)C1O (stereo not drawn) | inactive | 
69 | CC1(C=O)CCCC2(C)C1CCC13CC(CO)C(CCC12)C3 (stereo not drawn) | inactive | 
70 | CN1CCc2cc3c(cc2C(=O)Cc2cc4c(cc2C1)OCO4)OCO3 | inactive | 
71 | COc1ccc(CNCc2cccc3ccccc23)cc1 | inactive | 
72 | CCOc1ccc(-n2c(C(C)N(Cc3cccnc3)C(=O)Cc3ccc(F)c(C(F)(F)F)c3)nc3ncccc3c2=O)cc1 (stereo not drawn) | inactive | 
73 | O=C(Cc1c(F)cccc1F)Nc1cc(OCc2ccc(Cl)cc2)ccn1 | inactive | 
74 | C[C@@H](NC(=O)C(=O)c1c[nH]c2ccc([N+](=O)[O-])cc12)c1ccccc1 | inactive | 
75 | CC(=O)OC/C(=C/C(=O)O)CC[C@@H]1C(C=O)=CC[C@@H]2C(C)(C)CCC[C@@]12C | inactive | 
76 | Cc1cc(F)c(C(=O)Nc2cccc(-c3nncn3C(C)C)n2)cc1-n1cnc(C2CC2)c1 | inactive | 
77 | CCC(C)C(=O)O[C@H]1[C@@H](OC(=O)c2ccoc2)C[C@](C)(O)[C@]23OC(C)(C)[C@H](C[C@H](OC(=O)c4ccoc4)[C@]12COC(C)=O)[C@H]3OC(C)=O (stereo partly drawn) | inactive | 
78 | Cc1ccc(-c2ncc[nH]2)cc1NC(=O)c1ccc(OCc2ccccn2)cc1 | inactive | 
